According to ChEMBL document CHEMBL4513216, “Probing the Open Global Health Chemical Diversity Library for Multistage-Active Starting Points for Next-Generation Antimalarials” (ACS Infect Dis, 2020):
The campaign covered roughly 65,000 compounds. About 2,100 (3.2%) showed an effect of 50% or more. The median lay at about -52%. The sample as a whole holds a higher share of strong results than the screen did.

What follows are compounds tested on Plasmodium falciparum (assay: Screen against P. falciparum Asexual Blood Stage (ABS), at 5uM). Details: tested at 5 uM.
Format: functional, Dd2
`Cc1nc(C2(NCC(=O)NCc3cccs3)CCCCC2)no1` gave an INHIBITION of -130%. `CO[C@@H]1CCN(Cc2cccs2)[C@@H]2CN(Cc3ccncc3)C[C@@H]21` gave an INHIBITION of 53.8%. `Cc1ccc(N2C[C@@H]3OCCN(CC4CC4)[C@@H]3C2)nn1` gave an INHIBITION of -167%. `Cc1csc(C2(NCC(O)COC(C)C)CCCC2)n1` (stereo unspecified) was tested, and the INHIBITION was -14.1%. Compound `CN1CCC(N(Cc2ccco2)S(=O)(=O)c2cc(Br)ccc2Br)CC1` has an INHIBITION of 76.2%. In the case of `CC(C)NC(=O)N1CCOC2(CCNCC2)C1`, the INHIBITION is reported as 16.9%. `N#CC1(c2ccccc2)CCN(C(=O)C2CCCN(C(N)=O)C2)CC1` (stereo unspecified) showed an INHIBITION of -142%. `Cc1sc2c(C3CCCN(C)C3)nc(C)n2c1C` (stereo unspecified) was tested, and the INHIBITION was 42.7%. Work on `COCCN1C[C@H]2[C@@H](C1)N(C(=O)COc1ccccc1)CC[C@H]2OC` yielded an INHIBITION of -98.8%. Compound `C[C@H]1C[C@H]2CN(Cc3ccccn3)CC[C@@H]2O1` has an INHIBITION of -8.95%. `O=C(C1CCC1)N1C[C@H]2CNC[C@H]2C1` showed an INHIBITION of -30.2%. `Cc1ccccc1CC(C)NC(=O)Nc1cnn(CC(N)=O)c1` (stereo unspecified) gave an INHIBITION of -23.3%. In the case of `Cn1cc(CN2CCCC(CCc3ccc(F)c(F)c3)C2)cn1` (stereo unspecified), the INHIBITION is reported as 71.2%. For `Cc1cc(CN2C[C@@H]3COC[C@H](C(=O)N4CCCCO4)[C@@H]3C2)no1`, the INHIBITION was -158%. `CC(C)NC(=O)CN1CCSC2(CCCCC2)C1` showed an INHIBITION of -66.6%. For `CN1C(=O)C2(CCN(CCO)C2)c2ccccc21` (stereo unspecified), the INHIBITION was -143%. Work on `Cc1csc(CN2CC[C@H]3C[C@H](c4ccncn4)O[C@@H]3C2)n1` yielded an INHIBITION of -50.8%. Work on `Cc1cc(CN2CCc3nc(-c4ccncc4)nc(O)c3CC2)c(C)s1` yielded an INHIBITION of 91%. Work on `Clc1cccc(C2CCN(c3ncnc4c3CCNC4)C2)c1` (stereo unspecified) yielded an INHIBITION of 79.6%. For `Cc1csc(CN2CCC[C@]3(C[C@@H](Oc4ccccn4)CO3)C2)n1`, the INHIBITION was -213%. `Oc1cccc2ccc(CN3CCC4(CCNCC4)C3)nc12` was tested, and the INHIBITION was 89.9%. `O=C(Cc1cccc(F)c1)N1CCN2C[C@H](Oc3cncnc3)C[C@H]2C1` gave an INHIBITION of -93.1%. `CC(C)N1[C@H](CN(C)C)C[C@@H]2CN(c3ncc(F)cn3)CC[C@@H]21` gave an INHIBITION of 25.4%. `COc1ccccc1N1CCC(CNCc2ccc(C#N)cc2)C1` (stereo unspecified) showed an INHIBITION of 94.1%. `CN1C[C@H]2N(c3ncccn3)CCC[C@@]2(C(=O)NCC2CC2)C1` showed an INHIBITION of -48.6%. Compound `Cc1ccccc1C1(C(=O)NCCN2CCC(C)CC2)CCOCC1` has an INHIBITION of 85.3%. Work on `O=C(Cc1ccsc1)N1CCN(CCOc2ccccc2)CC1` yielded an INHIBITION of 19.5%. Compound `c1ccc(Cn2cccn2)c(CN2CCC3(CCCNC3)C2)c1` (stereo unspecified) has an INHIBITION of 85%. `CC(C)N1CCO[C@H]2CN(C(=O)c3ccncc3)C[C@H]21` gave an INHIBITION of -69.9%. For `CC(C)N(C)Cc1cnc2n1CCN(C(=O)NC1CCCC1)C2`, the INHIBITION was 83.4%. `NCC(=O)N1CCCC1c1ccc(C(=O)NCc2ccoc2)s1` (stereo unspecified) gave an INHIBITION of 92.6%.
